SMARCA2 activ = SMARCA2 function activation, primary screen; MG213 cells, MMTV-luciferase reporter, dexamethasone, overnight; activation, % at 9.1 µM; hit rate 1% among 370,000; in the data active = activation above about 7.8%;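 also: 0% = vehicle wells and 100% = reference activator wells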
HSP90 inh = blocks HSP90-mediated luciferase refolding in reticulocyte lysate; Rabbit reticulocyte lysate, luciferase refolding luminescence, 3 h; inhibition, % at 5.6 µM; hit rate 0.91% among 290,000;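 active = inhibition above the screen-wide mean plus 3 SD, computed separately per campaign, cut at about 16% in these data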;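 also: 0% = DMSO wells and 100% = 60 µM geldanamycin wells; inhibitors lower the luminescence because luciferase stays unfolded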
HSF1 inh = HSF1 inhibition. NIH3T3-HGL HSE-luciferase, MG132-induced, luminescence 8 h; stronger effect = lower value. hit rate 0.77% among 300,000. activity change, negative = inhibition, % at 7.5 µM (by protocol);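 active = more than half of replicate wells show activity change below -50%, luminescence cut by over half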;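 also: luciferase reports HSF-1 transcriptional activity via heat shock element; 0% = median of DMSO wells and -100% = zero luminescence signal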
AI-2 QS modul = modulates the Vibrio harveyi AI-2 quorum sensing system. hit rate 0.4% among 300,000. Vibrio harveyi JMH597 AI-2 luminescence/OD600 ratio, 9 h; stronger effect = lower value; strain lacks LuxN and CqsS sensors; 0 = neutral-control median. activity change, % at 7.5 µM; in the data active = activity change below about -75%, passing the limit was not always enough;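 also: luminescence divided by OD600 gain over 9 h not by final OD600 alone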
PG9 binder = PG9 antibody binding by small molecule. TR-FRET gp120-PG9 antibody binding. inhibition, % at 6.7 µM. hit rate 0.43% among 360,000. AID 624416; in the data active = inhibition above about 8.5%
FXN GAA850 act = increases GAA850 frataxin promoter reporter activity | HEK293 lucGAA850 FXN promoter luciferase reporter, 24 h; percent of 10 µM SAHA response | activation, % at 6 µM | hit rate 0.56% among 360,000 | AID 540364;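 active = activation above the average of all compounds screened plus 3 SD, cutoff fixed separately per campaign, cut at about 7.5% in these data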;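 also: 0% = DMSO wells and 100% = 10 µM SAHA wells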
SMARCA2 act conf = confirmation of SMARCA2 (BRM) function activators. MG213 cells, MMTV-luciferase with dexamethasone, luminescence, overnight; MG213 cells expressing E1A, Rb sequestered; DMSO wells 0%, reference activator 100%. hit rate 30% among 3,500. shares compounds with SMARCA2 activ. AID 652260. activation, % at 9.1 µM;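 active = activation above its plate's cutoff, the mean activation of tested wells plus 3 SD, cut at about 7.9% in these data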
VP16 Luc act = GAL4-VP16 reporter activation counter-screen. shares compounds with SMARCA2 activ. activation, % at 9.1 µM. hit rate 41% among 3,500. HEK293 GAL4-VP16 pG5luc reporter, luciferase luminescence; scaled: DMSO wells 0%, SAHA wells 100%;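 active = activation above the solvent-only control well mean plus 3 SD, averaged across control plates, cut at about 5.2% in these data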
Starred values were filed as active, the others as inactive. Only some compounds are listed: those with a hit (about 3.4% of all), similar ones and a draw of the others.

`O=C(Cc1cccs1)NCc1cccc(Br)c1` gave SMARCA2 activ 9.2*, HSP90 inh -5, HSF1 inh 9, AI-2 QS modul 17, PG9 binder 1, FXN GAA850 act 4, SMARCA2 act conf 4 and VP16 Luc act 7.8*.
O=C(Nc1ccc(-c2cn3ccccc3n2)cc1)c1cccs1 was read as SMARCA2 activ 8.1*, HSP90 inh -1, HSF1 inh 25, AI-2 QS modul 12, PG9 binder -1, FXN GAA850 act -1, SMARCA2 act conf 28* and VP16 Luc act 14*.
For O=C(Nc1ccc2c(c1)OCO2)C(=O)c1c[nH]c2ccccc12 the results were SMARCA2 activ 9.2*, HSP90 inh 4, HSF1 inh 35, AI-2 QS modul 14, PG9 binder -3, FXN GAA850 act 3, SMARCA2 act conf 4 and VP16 Luc act 7.7*.
`Cc1cccc(C(O)c2ncc(-c3cccc(C(F)(F)F)c3)[nH]2)c1C` (configuration not stated) gave SMARCA2 activ -3, PG9 binder 2 and FXN GAA850 act 0.
For CCc1ccc(C(=O)CN2C(=O)NC(C)(c3ccc(C)cc3)C2=O)cc1 (configuration not stated) the results were SMARCA2 activ 9.1*, HSP90 inh 2, HSF1 inh 0, AI-2 QS modul -22, PG9 binder -4, FXN GAA850 act -1, SMARCA2 act conf 6 and VP16 Luc act 0.
For Clc1ccc(OCCSc2ncccn2)cc1 the results were SMARCA2 activ 8.0*, HSP90 inh -2, HSF1 inh 24, AI-2 QS modul -10, PG9 binder -2, FXN GAA850 act 5, SMARCA2 act conf 7 and VP16 Luc act 5.5*.
`COc1ccc(OCc2cc(C(=O)NC(C)c3csc(C)n3)no2)c(Cl)c1` (configuration not stated) gave SMARCA2 activ 9.8*, HSP90 inh -3, HSF1 inh 16, AI-2 QS modul 11, PG9 binder 1, FXN GAA850 act 3, SMARCA2 act conf 4 and VP16 Luc act 6.0*.
`Cc1ccc(-c2nc(NCCCO)c3ccccc3n2)cc1` gave SMARCA2 activ 0, HSP90 inh -2, HSF1 inh -3, AI-2 QS modul 10, PG9 binder -1 and FXN GAA850 act 3.
`CN(Cc1ccccc1)C(=O)c1cccc(NC(=O)Cc2ccc(NC(=O)C3CCCN(S(=O)(=O)c4cccc([N+](=O)[O-])c4)C3)cc2)c1` (configuration not stated) gave SMARCA2 activ -3 and PG9 binder 0.
For NC(=O)c1c(N)[nH]c(C(=O)c2ccccc2)c1-c1ccccc1Cl the results were SMARCA2 activ 1 and PG9 binder 3.
Cn1cc([N+](=O)[O-])c(C(=O)Nc2ccc(-c3nc4ccccc4[nH]3)cc2)n1 was read as SMARCA2 activ 9.8*, HSP90 inh 3, HSF1 inh 332, AI-2 QS modul 11, PG9 binder -2, FXN GAA850 act 3, SMARCA2 act conf 11* and VP16 Luc act 7.6*.
For COc1ccc(-c2cnc3c(NC=O)cc(-c4ccc(S(C)(=O)=O)cc4)cn23)cc1OC the results were SMARCA2 activ 11*, PG9 binder -2, FXN GAA850 act -5, SMARCA2 act conf 11* and VP16 Luc act 4.
CCCCN1CCS(=O)(=O)N(Cc2cn(Cc3ccc(C)cc3)nn2)C(C(=O)OC)C1 (configuration not stated) was read as SMARCA2 activ 2.
`O=C(NCCc1ccc(F)cc1)c1cc2ccccn2n1` gave SMARCA2 activ 16*, SMARCA2 act conf 4 and VP16 Luc act 7.3*.
`CCOC(=O)Cc1nn(Cc2ccc(Cl)cc2)c(=O)c2ccccc12` gave SMARCA2 activ 8.8*, HSP90 inh 3, HSF1 inh 10, AI-2 QS modul 15, PG9 binder -3, FXN GAA850 act 3, SMARCA2 act conf -4 and VP16 Luc act 1.
For COc1ccc(NC(=O)CSc2nnc(Cc3ccccc3)c(=O)n2N)c(OC)c1 the results were SMARCA2 activ 2, HSF1 inh 2, AI-2 QS modul 32, PG9 binder -3 and FXN GAA850 act 1.
For Nn1c(SCc2cccc3ccccc23)nnc1-c1ccco1 the results were SMARCA2 activ 0, HSP90 inh -1, HSF1 inh 4, AI-2 QS modul -14, PG9 binder 0 and FXN GAA850 act 3.
`C=CCCC1CN(Cc2ccc(OC)cc2)S(=O)(=O)c2c(cccc2N2CCCC2)O1` (configuration not stated) gave SMARCA2 activ -4 and PG9 binder 0.
For COc1cc2c(cc1NC(=O)c1ccccc1F)CCCC2 the results were SMARCA2 activ 9.3*, HSP90 inh -7, HSF1 inh 24, AI-2 QS modul 22, PG9 binder -1, FXN GAA850 act 6, SMARCA2 act conf 4 and VP16 Luc act 7.6*.
For C[C@H](c1ccccc1)N1C[C@@H](COCc2ccccc2)Oc2cccc(Oc3ccc(F)cc3)c2S1(=O)=O the results were SMARCA2 activ -2 and PG9 binder -2.
For CCOc1cc2c(cc1OCC)C(c1ccccc1)N(c1ccc(C(=O)O)cc1)C(=O)C2 (configuration not stated) the results were SMARCA2 activ 9.5*, HSP90 inh -4, HSF1 inh -10, AI-2 QS modul 16, PG9 binder -1, FXN GAA850 act 2, SMARCA2 act conf 5 and VP16 Luc act -1.
`CN1CCN(C(c2ccc(F)cc2)c2ccc3cccnc3c2O)CC1` (configuration not stated) gave FXN GAA850 act 1.
`CCCS(=O)(=O)NC(=O)C1(C)CCN(C(=O)c2ccccc2C(F)(F)F)C1` (configuration not stated) gave FXN GAA850 act 1.
CCCc1ccc(-c2ccc(-c3noc(-c4ccncc4)n3)cc2)nc1 was read as SMARCA2 activ 0, HSP90 inh 0, HSF1 inh -4, AI-2 QS modul 35, PG9 binder -2 and FXN GAA850 act -1.
CC1=CC(=O)C(Sc2ccc(C)cc2)=CC1=O was read as SMARCA2 activ 8.1*, PG9 binder 4, FXN GAA850 act 3, SMARCA2 act conf -4 and VP16 Luc act 6.2*.
